Measurements from PubChem BioAssay (NCI).
The panel holds about 83,000 compounds, 20% with a hit somewhere; the sample as a whole holds those more often.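 The test compound was applied at a single concentration to cells in 96-well plates for 48 hours, and percent growth was recorded.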 Active and inactive are the calls of the source. Rule for the calls: active = growth percent below 10; inactive = the rest.

Columns and labels:
Experiment in all cases: NCI-60 one-dose screen, 48 h (100 = growth as untreated, 0 = no growth, -100 = all killed)
Settings in all cases: 10 µM unless noted
RPMI-8226 leukemia = system: RPMI-8226 leukemia
OVCAR-8 ovarian = system: OVCAR-8 ovarian
OVCAR-5 ovarian = system: OVCAR-5 ovarian
OVCAR-4 ovarian = system: OVCAR-4 ovarian
IGROV1 ovarian = system: IGROV1 ovarian
OVCAR-3 ovarian = system: OVCAR-3 ovarian
HS 578T breast = system: HS 578T breast
T-47D breast = system: T-47D breast
SK-OV-3 ovarian = system: SK-OV-3 ovarian
NCI/ADR-RES ovarian = system: NCI/ADR-RES ovarian

Measured: growth

COc1ccc(C(=O)c2cc(C(=O)/C=C/c3c(Cl)cccc3Cl)c3cc(C)ccn23)cc1
inactive: RPMI-8226 leukemia 92.6% | OVCAR-8 ovarian 100% | OVCAR-5 ovarian 102% | OVCAR-4 ovarian 106% | IGROV1 ovarian 95.9% | OVCAR-3 ovarian 103% | HS 578T breast 95.7% | T-47D breast 91.7%

O=C(Oc1ccc2ccc(=O)oc2c1)c1ccc(Cl)cc1
inactive: RPMI-8226 leukemia 109% | OVCAR-8 ovarian 105% | OVCAR-5 ovarian 110% | OVCAR-4 ovarian 119% | SK-OV-3 ovarian 109% | OVCAR-3 ovarian 118% | HS 578T breast 103% | NCI/ADR-RES ovarian 101% | T-47D breast 105%

COc1ccc(Cc2nn(CC(=O)N/N=C/c3ccc(Cl)cc3)c(=O)c3c(C)noc23)cc1
inactive: RPMI-8226 leukemia 87.4% | OVCAR-8 ovarian 61.9% | OVCAR-5 ovarian 97.3% | OVCAR-4 ovarian 59.2% | IGROV1 ovarian 82.1% | OVCAR-3 ovarian 107% | HS 578T breast 22.1% | T-47D breast 58.9%

C=C1CC[C@H]2[C@@](C)(CCC3OC(c4ccc(OCc5cn(C6CC(OC(C)=O)C(OC(C)=O)C(COC(C)=O)O6)nn5)cc4)OC[C@]32C)[C@@H]1/C=C/C1=CCOC1=O (stereo partly specified)
inactive: RPMI-8226 leukemia 41.2% | OVCAR-8 ovarian 81.8% | OVCAR-5 ovarian 97.4% | OVCAR-4 ovarian 72.7% | SK-OV-3 ovarian 103% | OVCAR-3 ovarian 81.9% | HS 578T breast 75.7% | NCI/ADR-RES ovarian 92.8% | T-47D breast 40%

CC1=C(C)C(=O)C(Nc2cccc(C(F)(F)F)c2)=C(Cl)C1=O
active: RPMI-8226 leukemia -3.12% | OVCAR-4 ovarian -80.4% | IGROV1 ovarian -7.2% | T-47D breast -39%
inactive: OVCAR-8 ovarian 87.1% | OVCAR-5 ovarian 100% | OVCAR-3 ovarian 70.4% | HS 578T breast 87.6%

COc1ccc([C@@H]2c3[nH]c4ccccc4c3CC3C(=O)N(C4CCN(Cc5c(F)cccc5F)CC4)CC(=O)N32)c(OC)c1 (stereo partly specified)
inactive: RPMI-8226 leukemia 41.3% [5.26 µM] | OVCAR-8 ovarian 73.4% [5.26 µM] | OVCAR-5 ovarian 76.7% [5.26 µM] | OVCAR-4 ovarian 69.4% [5.26 µM] | IGROV1 ovarian 39.8% [5.26 µM] | OVCAR-3 ovarian 64.1% [5.26 µM] | HS 578T breast 45.1% [5.26 µM] | T-47D breast 47.1% [5.26 µM]

C#Cc1nc(C2=C(C)C(O)/C(=N/O)C2)cs1 (stereo unspecified)
active: RPMI-8226 leukemia -15.4% | NCI/ADR-RES ovarian 1%
inactive: OVCAR-8 ovarian 94.3% | OVCAR-5 ovarian 100% | OVCAR-4 ovarian 89.6% | SK-OV-3 ovarian 111% | OVCAR-3 ovarian 125% | HS 578T breast 97.6% | T-47D breast 89.9%

O=C1c2c(c3c4cccnc4[nH]c3c3ccc4ccccc4c23)C(=O)N1CCO
inactive: RPMI-8226 leukemia 72.7% | OVCAR-8 ovarian 78% | OVCAR-5 ovarian 121% | OVCAR-4 ovarian 105% | SK-OV-3 ovarian 84.8% | HS 578T breast 121% | NCI/ADR-RES ovarian 87.2% | T-47D breast 37.2%

CN(C)c1ccc(-c2c(NC(C)(C)C)nc3c(OCCc4ccccc4)cccn23)cc1
inactive: OVCAR-8 ovarian 18.7% | OVCAR-5 ovarian 21.5% | OVCAR-4 ovarian 31.3% | OVCAR-3 ovarian 20.2% | HS 578T breast 23.8% | T-47D breast 10.1%
active: RPMI-8226 leukemia -27.5% | SK-OV-3 ovarian 8.93% | NCI/ADR-RES ovarian 4.77%

Cc1cc(C(=O)Nc2sc3c(c2C(N)=O)CCC(=O)C3)ccc1OCCN1CCCCC1
inactive: RPMI-8226 leukemia 85.7% | OVCAR-8 ovarian 101% | OVCAR-5 ovarian 119% | OVCAR-4 ovarian 108% | IGROV1 ovarian 91% | OVCAR-3 ovarian 97.7% | HS 578T breast 102% | T-47D breast 89.4%

C#Cc1nc(C2=C(C)C(O)CC2)cs1 (stereo unspecified)
inactive: RPMI-8226 leukemia 97.4% | OVCAR-8 ovarian 107% | OVCAR-5 ovarian 120% | OVCAR-4 ovarian 115% | SK-OV-3 ovarian 89% | OVCAR-3 ovarian 120% | HS 578T breast 104% | NCI/ADR-RES ovarian 35.9% | T-47D breast 92%

NC(=O)c1c(NC(=O)c2ccc(C3CCCCC3)cc2)sc2c1CCC(=O)C2
active: RPMI-8226 leukemia -15% | OVCAR-4 ovarian -0.0254% | T-47D breast -5.15%
inactive: OVCAR-8 ovarian 14.8% | OVCAR-5 ovarian 23.4% | OVCAR-3 ovarian 22.4% | HS 578T breast 35.4%

CSc1ccc2c(c1)N(C(=O)/C(C#N)=C/c1c[nH]c3ccccc13)c1ccccc1S2
inactive: RPMI-8226 leukemia 21.3% | OVCAR-8 ovarian 52.4% | OVCAR-5 ovarian 63.1% | OVCAR-4 ovarian 59.5% | IGROV1 ovarian 40.2% | OVCAR-3 ovarian 37.5% | HS 578T breast 37.8% | T-47D breast 29.9%

COC(=O)c1ccc(NC(=S)N2CCc3ccc([N+](=O)[O-])cc3C2)cc1O
inactive: RPMI-8226 leukemia 101% | OVCAR-8 ovarian 101% | OVCAR-4 ovarian 112% | SK-OV-3 ovarian 98.4% | IGROV1 ovarian 99% | OVCAR-3 ovarian 116% | HS 578T breast 102% | NCI/ADR-RES ovarian 107% | T-47D breast 103%

O=C(Nc1nc2ccc(O)cc2s1)c1cccc(C(F)(F)F)c1
inactive: RPMI-8226 leukemia 46.9% | OVCAR-8 ovarian 55.5% | OVCAR-5 ovarian 93.4% | OVCAR-4 ovarian 63.6% | IGROV1 ovarian 64.4% | OVCAR-3 ovarian 67.2% | HS 578T breast 101% | T-47D breast 51.3%

Cc1ccccc1NC(=O)/C=C/c1ccc(OCCOc2ccc3c(C)cc(=O)oc3c2)cc1
inactive: RPMI-8226 leukemia 94% | OVCAR-8 ovarian 64.9% | OVCAR-5 ovarian 103% | OVCAR-4 ovarian 75.5% | SK-OV-3 ovarian 77.6% | HS 578T breast 61.2% | NCI/ADR-RES ovarian 84.6% | T-47D breast 84.1%

CC1=C(C)C(=O)C(Nc2ccccc2)=C(Cl)C1=O
inactive: RPMI-8226 leukemia 53.6% | OVCAR-8 ovarian 94.9% | OVCAR-5 ovarian 104% | OVCAR-3 ovarian 102% | HS 578T breast 101%
active: OVCAR-4 ovarian -97.9% | IGROV1 ovarian 9.69% | T-47D breast -38.9%

CO/N=C1\CCc2c(sc(NC(=O)c3cccc(C(F)(F)F)c3)c2C(N)=O)C1
inactive: RPMI-8226 leukemia 35.4% | OVCAR-8 ovarian 20.9% | OVCAR-5 ovarian 41.4% | IGROV1 ovarian 11.9%
active: OVCAR-4 ovarian -45.4% | OVCAR-3 ovarian 7.66% | HS 578T breast 5.79% | T-47D breast -18.5%

Cn1cc(-c2cc(N)n3nc(-c4cn(C)c5ccc(Br)cc45)cc3n2)c2cc(Br)ccc21
inactive: RPMI-8226 leukemia 64.3% | OVCAR-8 ovarian 86.8% | OVCAR-5 ovarian 100% | OVCAR-4 ovarian 86.1% | SK-OV-3 ovarian 110% | OVCAR-3 ovarian 109% | HS 578T breast 111% | NCI/ADR-RES ovarian 86.5% | T-47D breast 101%

Nc1cc(-c2c[nH]c3ccc(F)cc23)nc2cc(-c3c[nH]c4ccc(F)cc34)nn12
inactive: RPMI-8226 leukemia 30.7% | OVCAR-8 ovarian 89.8% | OVCAR-5 ovarian 115% | OVCAR-4 ovarian 96.1% | SK-OV-3 ovarian 135% | OVCAR-3 ovarian 94.4% | HS 578T breast 112% | NCI/ADR-RES ovarian 93% | T-47D breast 81.7%

Cn1cc(-c2cc(N)n3nc(-c4cn(C)c5ccc(Cl)cc45)cc3n2)c2cc(Cl)ccc21
inactive: RPMI-8226 leukemia 88.5% | OVCAR-8 ovarian 90.4% | OVCAR-4 ovarian 75.1% | SK-OV-3 ovarian 123% | IGROV1 ovarian 88.9% | OVCAR-3 ovarian 84.8% | HS 578T breast 107% | NCI/ADR-RES ovarian 73.5% | T-47D breast 90.7%

COc1cccc(NC2=CC(=O)C(C)=C(C)C2=O)c1
active: OVCAR-4 ovarian -1.68% | OVCAR-3 ovarian 0.294%
inactive: RPMI-8226 leukemia 17.5% | OVCAR-8 ovarian 16.9% | OVCAR-5 ovarian 101% | HS 578T breast 112% | T-47D breast 47.7%

Cn1c(SCC(=O)c2cccs2)nc2ccccc2c1=O
inactive: RPMI-8226 leukemia 81.7% | OVCAR-8 ovarian 97.5% | OVCAR-5 ovarian 109% | OVCAR-4 ovarian 92.9% | IGROV1 ovarian 74.8% | OVCAR-3 ovarian 98% | HS 578T breast 90.8% | T-47D breast 54.2%

COC(=O)C1CN(S(=O)(=O)/N=C2\NC(=O)NC2=C(Cl)Cl)C1
inactive: RPMI-8226 leukemia 85.2% | OVCAR-8 ovarian 99.9% | OVCAR-5 ovarian 116% | OVCAR-4 ovarian 123% | SK-OV-3 ovarian 113% | OVCAR-3 ovarian 116% | HS 578T breast 104% | NCI/ADR-RES ovarian 109% | T-47D breast 81%

CCOC(=O)c1c(NC(=O)c2cccc(C(F)(F)F)c2)sc2cc(O)ccc12
inactive: RPMI-8226 leukemia 73.9% | OVCAR-8 ovarian 105% | OVCAR-5 ovarian 98.4% | OVCAR-4 ovarian 104% | OVCAR-3 ovarian 98.6% | HS 578T breast 88.1% | T-47D breast 64%

NS(=O)(=O)c1cccc(Nc2nc(SCC(=O)c3ccc([N+](=O)[O-])cc3)nc3ccccc23)c1
inactive: OVCAR-8 ovarian 24.1% | OVCAR-5 ovarian 108% | OVCAR-4 ovarian 43% | SK-OV-3 ovarian 73.5% | OVCAR-3 ovarian 36.5% | HS 578T breast 65.6% | NCI/ADR-RES ovarian 72.7% | T-47D breast 10.8%
active: RPMI-8226 leukemia -9.57%

Nc1ncc(-c2ccc3ncnc(N4CCc5cc(F)c(Cl)cc54)c3c2)cc1CO
inactive: OVCAR-8 ovarian 12.5% | OVCAR-5 ovarian 19.9%
active: RPMI-8226 leukemia -25.4% | OVCAR-4 ovarian 8.51% | SK-OV-3 ovarian -18.4% | OVCAR-3 ovarian -19.8% | HS 578T breast -18% | NCI/ADR-RES ovarian 9.17% | T-47D breast 0.798%

O=C1[C@H]2Cc3c([nH]c4ccccc34)[C@@H](c3ccc(Br)cc3)N2C(=O)CN1C1CCN(Cc2ccccc2)CC1
inactive: OVCAR-8 ovarian 41.6% | OVCAR-5 ovarian 65% | OVCAR-4 ovarian 48.3% | IGROV1 ovarian 18.7% | OVCAR-3 ovarian 68.1% | HS 578T breast 36.7% | T-47D breast 19.3%
active: RPMI-8226 leukemia 3.9%

O=C(CSc1nc2sc3c(c2c(=O)n1-c1ccc(Cl)cc1)CCCC3)N/N=C/c1ccc(F)cc1
inactive: RPMI-8226 leukemia 97.2% | OVCAR-8 ovarian 96.7% | OVCAR-4 ovarian 89.8% | SK-OV-3 ovarian 116% | IGROV1 ovarian 104% | OVCAR-3 ovarian 133% | HS 578T breast 115% | NCI/ADR-RES ovarian 104% | T-47D breast 109%

O=C(N/N=C/c1ccco1)c1[nH]c2ccc(Br)cc2c1-c1ccccc1
inactive: OVCAR-4 ovarian 58.5% | SK-OV-3 ovarian 36.1% | IGROV1 ovarian 18.5% | OVCAR-3 ovarian 21.5% | HS 578T breast 31.6% | NCI/ADR-RES ovarian 20.5% | T-47D breast 60.7%
active: RPMI-8226 leukemia 8.9% | OVCAR-8 ovarian 5.2%
